Test results reported in PubChem BioAssay AID1030 (National Center for Advancing Translational Sciences (NCATS), 2008).
Among all 220,000 compounds or so, about 16,000 (7.3%) were called active. Another 25% or so got no clear call; they are omitted. The full list was thinned out, with actives kept by preference. Unmarked numbers belong to inactive results. The call rests on the fitted dose curve; in most records, active means well fitted inhibition curve with a large enough effect (not every such curve was filed as active); inconclusive means small, poorly fitted or top-dose-only effect, or another doubt; inactive means no such curve, though single readings can be large or run the other way.

Each compound was assayed against Aldehyde dehydrogenase 1A1 (Homo sapiens) (UniProt P00352) (assay: qHTS Assay for Inhibitors of Aldehyde Dehydrogenase 1 (ALDH1A1)). Details: Purified ALDH1A1, NADH fluorescence, propionaldehyde substrate; series mostly up to 75.3 µM; activity, negative = inhibition: at the top concentration.
Chain of Aldehyde dehydrogenase 1A1 (Homo sapiens) (P00352 whole entry, looked up): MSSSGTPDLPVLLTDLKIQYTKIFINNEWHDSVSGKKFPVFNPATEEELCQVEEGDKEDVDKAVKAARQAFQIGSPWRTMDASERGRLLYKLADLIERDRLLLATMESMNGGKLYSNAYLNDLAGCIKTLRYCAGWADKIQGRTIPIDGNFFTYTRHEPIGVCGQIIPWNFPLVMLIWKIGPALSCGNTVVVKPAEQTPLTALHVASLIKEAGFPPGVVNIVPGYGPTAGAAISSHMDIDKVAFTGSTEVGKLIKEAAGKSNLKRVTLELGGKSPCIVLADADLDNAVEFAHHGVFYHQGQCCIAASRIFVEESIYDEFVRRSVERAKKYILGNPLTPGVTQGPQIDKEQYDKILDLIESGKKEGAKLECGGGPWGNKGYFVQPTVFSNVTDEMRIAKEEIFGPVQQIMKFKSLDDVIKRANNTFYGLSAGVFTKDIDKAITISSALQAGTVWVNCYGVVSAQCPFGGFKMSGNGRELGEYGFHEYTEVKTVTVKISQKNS
Potency means the concentration at half of the fitted maximal effect.
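Wherever activity, negative = inhibition is given: plate controls were no enzyme wells and a reference inhibitor.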

Structure (SMILES)	activity, negative = inhibition	Potency
O=C(/C=C/c1ccc(F)cc1)NCCNC(=O)/C=C/c1ccc(F)cc1	10.5%	–
CCC(=O)Nc1cccc(NC(=O)CSc2nnc(-c3ccc(NS(C)(=O)=O)cc3)n2C)c1	5.23%	–
CC(C)(C)c1ccc(C(=O)CSc2ncn[nH]2)cc1	–	20 µM (active)
O=C(Cc1ccccc1)NNC1CC(=O)N(c2ccc(Br)cc2)C1=O (stereo not drawn)	3.95%	–
COc1ccc(C(CC(=O)O)NC(=O)Cc2ccccc2)cc1 (stereo not drawn)	5.83%	–
CC(C)(C)N(CC#CCC(O)(c1ccccc1)C1CCCC1)CCO (stereo not drawn)	1.5%	–
COc1ccc2[nH]c(C)c(CCN(Cc3cccs3)C(=S)Nc3ccccc3OC)c2c1	–	25.1 µM (active)
Cc1ccc(C(=O)NCCNC(=O)c2ccccc2)cc1	2.28%	–
Cc1ccc(C(=O)N/N=C\c2cc(Br)c(Br)o2)cn1	-1.22%	–
CN1C(=O)CC(N2CCN(c3ccccn3)CC2)C1=O (stereo not drawn)	-14.7%	–
O=c1c2ccccc2oc2nc(C3CCCCC3)n(Cc3ccco3)c(=O)c12	-10.5%	–
Cc1cc(C(=O)OCC(=O)NCc2ccco2)c(C)n1-c1ccccc1	-9.68%	–
Cc1cc(C)n(Cc2cnc(N3CCOCC3)s2)n1	1.49%	–
CCc1c(C)sc(NC(=O)OC)c1C(=O)N1CCOCC1	0.994%	–
Cc1ccc(NC2=C(Cl)C(=O)OC2OC(=O)c2ccccc2C)cc1 (stereo not drawn)	-0.981%	–
COCC(C)NC(=O)CSc1nc2nn(-c3ccccc3)c(=O)c-2c2n1CCCCC2 (stereo not drawn)	-4.5%	–
CCOc1ccc2nc(C(=O)N3CCCC(C)C3)sc2c1 (stereo not drawn)	–	14.1 µM (active)
Cc1ccc(NS(=O)(=O)c2cccs2)cc1S(=O)(=O)N1CCCCCC1	-8.54%	–
COC(=O)c1ccc(-n2cnc3ccccc32)nc1	2.05%	–
COc1cc(/C=C2/C(=O)ON=C2C)ccc1OCc1cccc(F)c1	–	10 µM (active)
CCCC(c1nnnn1C(C)(C)C)N1CCN(Cc2ccccc2)CC1 (stereo not drawn)	-2.73%	–
COc1ccc(CC(=O)NC(C)CCc2ccccc2)cc1 (stereo not drawn)	–	2.51 µM (active)
CCOC(=O)CNC(=O)c1nn(-c2cccc(OC)c2)c(=O)c2ccccc12	-2.61%	–
O=C(C1CCN(C2CCN(Cc3cccc4c3OCO4)CC2)CC1)N1CCOCC1	-7.94%	–
Cc1ccc(S(=O)(=O)Nc2nc(N)n(-c3ccccc3)n2)cc1	-1.7%	–
COC(=O)Cc1ccc(NC(=S)NCc2ccccc2)cc1	1.73%	–
COc1ccc(NC(=O)c2cc3nc(-c4ccccc4)cc(C)n3n2)cc1OC	-1.11%	–

Structure (SMILES)	activity, negative = inhibition	Potency
O=C(Nc1ccccc1C(=O)N1CCOCC1)c1ccc(Cl)cc1	5.03%	–
CCOc1ccc(N2C(=O)CC(N(CCc3ccc(OC)c(OC)c3)C(=S)Nc3ccccc3)C2=O)cc1 (stereo not drawn)	4.94%	–
Cc1ccc(C)c(NC(CC(=O)c2ccccc2)C(=O)OCC(=O)c2cccs2)c1 (stereo not drawn)	–	7.08 µM (active)
O=C(NCc1cccnc1)c1cccc(-c2cc3ccccc3oc2=O)c1	-7.95%	–
Cc1ccc(NCc2n[nH]c(=S)n2-c2ccccc2)cc1Cl	-12.3%	–
CC(=O)Nc1cccc([N+](=O)[O-])c1	2.07%	–
Cc1ccc(C)c(NC(=O)C2CCCN2C(=O)OC(C)(C)C)c1 (stereo not drawn)	-11.1%	–
COc1ccc([N+](=O)[O-])cc1NC(=O)CC1SC(=Nc2cccc(C)c2C)N(/N=C(\C)c2ccc(C)cc2)C1=O (stereo not drawn)	-1.71%	–
Clc1cc(-c2ccc(/C=N/n3cnnc3)o2)ccc1Br	9.2%	–
O=C(CCN1C(=O)COc2ccccc21)NCCCN1CCN(c2ccc(F)cc2)CC1	8.59%	–
Cc1ccc(Cl)cc1NC(=S)N(CCN(C)C)Cc1cccs1	1.93%	–
Cc1ccccc1Nc1nc(N)nc(CSc2ccccc2)n1	0.815%	–
CC(=O)Nc1nc(N(C)C)nc(N(C)C)n1	5%	–
CCOC(=O)c1sc2nc(C)nc(Nc3ccc(OC)c(OC)c3)c2c1C	-1.57%	–
Cc1ccc(C(=O)c2c(NC(=O)c3ccncc3)sc3c2CCCC3)cc1	5.45%	–
Cc1cc(C)c2c(-n3cccc3)c(C(=O)NNS(=O)(=O)c3ccc(F)cc3)sc2n1	–	2.24 µM (active)
Cc1ccc(-n2c(C)cc(/C=N/Nc3ccc([N+](=O)[O-])cn3)c2C)c(C)c1	–	3.55 µM (active)
CCOC(=O)c1ccccc1C(=O)N1CCOCCOCCOCC1	9.52%	–
Cc1ccc(CNC(=O)c2cccnc2Cl)cc1	11.7%	–
Cc1[nH]n(C)c(=O)c1C(=O)c1c(-c2c(Cl)cccc2Cl)noc1C	–	8.91 µM (active)
CCn1cc(C(=O)Nc2cc(C)ccc2C)c(=O)c2ccc(C)nc21	9.15%	–
Cc1cc2oc(=O)cc(-c3ccccc3)c2c(C)c1/C=C/c1ccc(F)cc1	1.81%	–
CC(Sc1nncn1C)C(=O)Nc1cc(C(F)(F)F)ccc1N1CCOCC1 (stereo not drawn)	8.74%	–
CCOC(=O)N1CCN(Cc2nc(Cc3cccc(C(F)(F)F)c3)no2)CC1	11.4%	–
CSc1sc(C(=O)NNC(=O)c2ccc(Cl)cc2)c2c1C=CCC2	-7.39%	–
O=C(CN(C(=O)c1csnn1)c1cccc(F)c1)NCc1ccc(F)cc1	5.3%	–
